Out of some 69,000 compounds screened, about 8,600 (12%) showed an effect of 50% or more. Shown is part of a subset that was picked to be rich in strong results.
system: Plasmodium berghei; test: Screen against P. berghei liver stage (PbLuc), transformed with Luciferase, at 10uM; type: functional, HepG2; conditions: tested at 10 uM

Going from CN(C)CCO[C@@H]1CC[C@H]2[C@H]1OCCN2C(=O)c1ccccc1F to CO[C@H]1CN(C(=O)c2ccc(-c3ccccc3)[nH]2)CC[C@H]1N, the INHIBITION falls from 35.2% to -22.4%.

Compared with CC(C)(C)c1nccc(N2CCCCC2CCNS(C)(=O)=O)n1 (stereo unspecified), Cc1cc(NCCC(=O)NC2CCCC2)nc(-c2ccncc2)n1 is higher in INHIBITION: -1.79% for the first, 4.52% for the second.

Going from Cc1cnn(CC2CCCN2Cc2nnc(C3CC3)o2)c1 (stereo unspecified) to CC(=O)N(Cc1ncc(C)o1)C1CCN(Cc2ccon2)C1 (stereo unspecified), the INHIBITION rises from 2.3% to 3.73%.

First: O=C(c1ccc(N2CCOCC2)nc1)N1CCCC(n2ccnc2)C1 (stereo unspecified)
Second: O=C(c1ccccn1)N1CCc2ncnc(N3CCOCC3)c2CC1
The INHIBITION of the first is higher: 13.05% for the first, -64.5% for the second.

First: CC(C)CN1CCC2(C=C(C(=O)N3CCCC3)c3ccccc32)CC1
Second: C[C@H]1CN(C(=O)c2cccnc2)C[C@@]12CCN(CCN1CCCC1)C2=O
The INHIBITION of the first is lower: -17% for the first, 23.6% for the second.

Compared with Cc1cc(CN2CCN(C(=O)CCc3cccs3)CC2)on1, O=C(CNC1CCc2ncnn2C1)NCCc1cccs1 (stereo unspecified) is higher in INHIBITION: -9.08% for the first, 12.3% for the second.

First: Cc1cccc(COCC2c3nnn(C)c3CCN2Cc2ccoc2)n1 (stereo unspecified)
Second: Clc1cccc(-c2nc(CNC3CCc4ncnn4C3)co2)c1 (stereo unspecified)
The INHIBITION of the first is lower: -5.08% for the first, 49.8% for the second.

First: O=C(c1cnccn1)N1C[C@H]2CC[C@@H](C1)N(S(=O)(=O)c1cccnc1)C2
Second: Cc1nc(C2CCN(C(=O)c3cscn3)CC2)c2sccn12
The INHIBITION of the first is lower: -6.34% for the first, 17.4% for the second.

First: Cc1nc(CN(C)S(=O)(=O)c2ccccc2C(F)(F)F)no1
Second: Cc1nc(CN(C)S(=O)(=O)c2ccccc2Br)no1
The INHIBITION of the first is lower: 11.3% for the first, 58.1% for the second.

Going from Cc1nc(CN(C)S(=O)(=O)c2ccc(F)cc2Br)no1 to CCS(=O)(=O)N1CCC2(CN(c3cccc(F)c3)C(=O)CN2C)C1 (stereo unspecified), the INHIBITION rises from 18.9% to 19.4%.

Compared with CC(C)CS(=O)(=O)N1CCC2(CN(c3cccc(F)c3)C(=O)CN2C)C1 (stereo unspecified), CN1CC(=O)N(c2cccc(F)c2)CC12CCN(S(C)(=O)=O)C2 (stereo unspecified) is lower in INHIBITION: 55.5% for the first, -5.12% for the second.

Compared with CCCc1n[nH]c(C2CN(C(=O)c3ccc[nH]3)CCO2)n1 (stereo unspecified), CCc1nc2c(c(N3CCOCC3)n1)CCN(C(=O)c1ccon1)CC2 is higher in INHIBITION: 27.8% for the first, 52.2% for the second.

First: CCc1nc2c(c(N3CCOCC3)n1)CCN(C(=O)N1CCCC1)CC2
Second: O=C(CNC1CCc2ncnn2C1)N(Cc1cccs1)C1CC1 (stereo unspecified)
The INHIBITION of the first is lower: -28.4% for the first, 27.7% for the second.

Compared with COc1ccc(C(C(=O)O)N(C)Cc2c(C)nn(C)c2C)c(C)c1 (stereo unspecified), COc1ccc2c(c1)OCC(CNC1CCc3ncnn3C1)=C2 (stereo unspecified) is higher in INHIBITION: 26.9% for the first, 35.1% for the second.

Compared with c1ccc(Cn2cc(CNC3CCc4ncnn4C3)cn2)cc1 (stereo unspecified), c1ccc(-n2cc(CNC3CCc4ncnn4C3)cn2)cc1 (stereo unspecified) is lower in INHIBITION: 39.5% for the first, 11.6% for the second.

Going from Clc1ccc2c(c1)C=C(CNC1CCc3ncnn3C1)CO2 (stereo unspecified) to C1=C(CNC2CCc3ncnn3C2)COc2ccccc21 (stereo unspecified), the INHIBITION rises from 51.8% to 61.6%.

First: CCCOc1ccc2c(c1)OCC(CNC1CCc3ncnn3C1)=C2 (stereo unspecified)
Second: Clc1ccc(-c2cnc(CNC3CCc4ncnn4C3)o2)cc1 (stereo unspecified)
The INHIBITION of the first is higher: 42.1% for the first, 39.6% for the second.

Compared with c1csc(CCNC2CCc3ncnn3C2)c1 (stereo unspecified), Clc1ccc(-n2cc(CNC3CCc4ncnn4C3)cn2)cc1 (stereo unspecified) is lower in INHIBITION: 68.8% for the first, 51.3% for the second.

— ChEMBL document CHEMBL4513216, “Probing the Open Global Health Chemical Diversity Library for Multistage-Active Starting Points for Next-Generation Antimalarials” (ACS Infect Dis, 2020)
